# G9a block: inhibitors of human histone lysine methyltransferase G9a | Q96KQ7 | 350,000 compounds, 8.8% hits | AID 504332 | G9a H3K9 monomethylation, AlphaScreen, 2 h | Potency, µM (highest dose often 102 µM), inactives show at the highest dose activity, negative = inhibition, hits mostly inhibitors; further: on the % scale 0 is the no-effect control and ±100 the full control effect; nearly all actives have a fitted effect of over 75% in size
# Target sequence (Q96KQ7 913-1193 limits assumed): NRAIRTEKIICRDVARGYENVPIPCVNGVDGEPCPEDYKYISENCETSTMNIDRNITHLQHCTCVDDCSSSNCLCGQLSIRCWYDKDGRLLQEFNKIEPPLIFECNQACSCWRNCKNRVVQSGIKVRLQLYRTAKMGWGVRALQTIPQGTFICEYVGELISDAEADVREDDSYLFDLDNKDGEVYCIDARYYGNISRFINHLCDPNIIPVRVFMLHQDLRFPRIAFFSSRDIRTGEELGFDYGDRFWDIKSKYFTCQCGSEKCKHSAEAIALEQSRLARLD
#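 G9a (20 nM) was preincubated 15 min with compound, then reacted 2 h at room temperature with 500 nM biotin-H3K9 peptide and 20 µM SAM. Monomethyl-H3K9 detected by AlphaScreen using anti-H3K9me1 antibody.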
# L3MBTL1 inh: L3MBTL1 (human) inhibition | AlphaScreen L3MBTL1–H3K9me1 peptide binding | Potency, µM (series often up to 57.1 µM), for inactives: at the highest dose activity, negative = inhibition, usual class: inhibitors | Q9Y468 | 230,000 compounds, 0.66% hits; further: on the % scale 0 is the no-effect control and ±100 the full control effect; nearly all actives have a fitted effect of over 60% in size
#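 AlphaScreen assay: L3MBTL1 (50 nM final) was preincubated 30 min at room temperature with biotinylated H3(1-15)K9me1 peptide (75 nM final), then 30 min with library compounds; streptavidin donor and nickel chelate acceptor beads (10 ug/mL final) added, 30 min dark.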
# HP1b binding inh: inhibitors of HP1-beta chromodomain binding to methylated histone tails; P83916; AlphaScreen HP1-beta / biotin-H3K9me3 peptide binding; Potency, µM (top dose mostly 114 µM), for the others: at the top dose activity change, negative = inhibition, actives largely listed as inhibitors; 390,000 compounds, 0.56% hits; AID 540317; further: nearly all actives have a fitted effect of over 70% in size
# Target sequence (P83916 whole entry, looked up): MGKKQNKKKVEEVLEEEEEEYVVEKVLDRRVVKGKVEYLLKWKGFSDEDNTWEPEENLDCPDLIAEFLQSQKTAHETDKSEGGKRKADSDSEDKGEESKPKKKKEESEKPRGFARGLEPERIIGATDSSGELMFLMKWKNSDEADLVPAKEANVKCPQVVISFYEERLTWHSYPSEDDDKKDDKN
#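 Compound inhibition of the preformed complex between 50 nM HP1-beta and 50 nM biotinylated H3K9me3 peptide was read by AlphaScreen. Buffer was PBS pH 7.4 with 0.01% Tween-20. Incubations ran 30 min at room temperature, with 10 ug/mL donor/acceptor beads.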
# JMJD2A Tudor: blocks the human JMJD2A Tudor domain; O75164; AlphaScreen JMJD2A-Tudor / H3K4me3 peptide binding; Potency, µM (top dose mostly 114 µM), inactives show at the highest dose activity change, negative = inhibition, actives largely listed as inhibitors; 390,000 compounds, 4.4% hits; further: on the % scale 0 is the no-effect control and ±100 the full control effect; nearly all actives have a fitted effect of over 50% in size
# BAZ2B inh: inhibitors of human BAZ2B bromodomain; AlphaScreen BAZ2B-H3K14Ac peptide displacement; Q9UIF8; Potency, µM (titrated, usually from 114 µM), for inactives: at the top dose activity change, negative = inhibition, hits mostly inhibitors; 360,000 compounds, 4.4% hits; AID 504333; further: on the % scale 0 is the no-effect control and ±100 the full control effect; nearly all actives have a fitted effect of over 60% in size
#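 In this displacement format the biotinylated H3(5-23) peptide acetylated at Lys14 serves as ligand at 50 nM, with BAZ2B at 50 nM in PBS pH 7.4 containing 0.01% Tween-20. Donor and acceptor beads are 10 ug/mL final.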
# The depositor's hits bear a star; u = inconclusive; x = not tested or not shown; ! = a repeat was not active; [ ] = another dose, or the depositor's remark. Most compounds without a hit are left out; they make up all but 11% or so of the library. The call rests on the fitted dose curve; in most records, active means well fitted inhibition curve with a large enough effect; inconclusive means small, poorly fitted or top-dose-only effect; inactive means no such curve, though single readings can be large or run the other way. Potency means the concentration at half of the fitted maximal effect.
SMILES,G9a block,L3MBTL1 inh,HP1b binding inh,JMJD2A Tudor,BAZ2B inh
CCOC(=O)CN(C)C(=O)C1CC(CO[Si](C)(C)C(C)(C)C)=CN1C(=O)OC(C)(C)C (stereo unspecified),x,x,18%,-26%,x
CCN1C/C(=C\c2cccc([N+](=O)[O-])c2)C(=O)/C(=C/c2cccc([N+](=O)[O-])c2)C1,25µM*,-4%,-30%,u,u
CCCCOC(=O)C(C)Nc1n[nH]c(=S)[nH]c1=O (stereo unspecified),u,x,-11%,11µM*,u
O=C(CSc1nc(=O)[nH]c2c1CCC2)Nc1cc(C(F)(F)F)ccc1Cl,-5%[59 µM],x,11%,-16%,-15%
Cc1ccc(-n2ncc(C(=O)N3CCc4ccccc4C3)c2NC(=O)c2ccco2)cc1C,25µM*,-19%,15%,-17%,-11%
CCn1c(C)c(C)c2cc(C(=O)N3CCCC3)ccc21,-4%,x,-1%,-24%,-36%
Cc1oc2c(c(=O)c1C)C(=O)CC(c1ccccc1)C2 (stereo unspecified),-29%[59 µM],10%,24%,-9%,3%
O=C(CCN1C(=O)/C(=C\c2ccccc2)SC1=S)Nc1ccc(C(=O)O)cc1,u,x,-30%,u,56µM*
Cc1ccccc1OCC(=O)Nc1ccc2c(c1)OCO2,46%[12.7 µM],-5%,43%,-19%,-5%
CCOc1ccc(NC(=O)CN2CCN(CC(=O)Nc3ccccc3OC)CC2)cc1,45µM*,x,43%,-4%,1%
Cc1ccc(/C(O)=C2/C(=O)C(=O)N(CC(=O)O)C2c2ccc([N+](=O)[O-])cc2)cc1 (stereo unspecified),u,-4%,57%,50µM*,u
CC#C[C@@]1(O)CC[C@H]2[C@@H]3CCC4=CC(=O)CCC4=C3[C@H](c3ccc(N(C)C)cc3)C[C@]21C,5µM*,x,x,x,x
N#C/C(=C\c1ccc(N2CCCCC2)o1)C(N)=O,28µM*,-16%,8%,-15%,28µM*
O=C(Cn1c2ccccc2c(=O)c2ccccc21)Nc1cccc(F)c1,13%,8%,6%,16µM*,-7%
COc1cc(OC)c2c(-c3ccccc3)cc(=O)oc2c1C(CCN1CCCCC1)c1ccc2c(c1)OCO2 (stereo unspecified),1%[12.7 µM],x,-20%,u,u
Cc1c(CN2CCCCC2)c(O)n(CCCO)c(=O)c1C#N,45µM*,-12%,23%,-17%,-8%
CCCNC(=O)c1ccc(-c2nc(CS(=O)(=O)c3ccc(C)cc3)c(C)o2)cc1,u,x,-17%,-28%,-12%
CN(CCc1ccccn1)C(=O)CC1C(=O)NCCN1Cc1ccc(-c2ccccc2)cc1 (stereo unspecified),56µM*,-2%,43%,-12%,-29%
Cc1cccc(NS(=O)(=O)c2nnc(NC(=O)C3CCCCC3)s2)c1,8.9µM*!,4%,34%,-15%,6.3µM*!
Cn1nnc(NC(=S)NC(=O)c2ccco2)n1,7.9µM*,51%,u,u,u
Cc1cc(S(=O)(=O)Nc2cc3c(cc2N2CCOCC2)n(C)c(=O)c(=O)n3C)ccc1F,-42%[59 µM],x,-17%,-13%,-18%
C=CCn1c(CNC(=O)c2ccco2)nnc1SCC(=O)N1c2ccccc2Sc2ccccc21,u,x,-5%,-23%,79µM*
O=S(=O)(Nc1cccnc1)c1ccccc1,14%[59 µM],x,19%,50µM*!,-15%
O=C(COC(=O)c1c2c(nc3ccccc13)/C(=C/c1ccco1)CC2)NC1CCCC1,3.5µM*,4.5µM*,u,u,10µM*
CCc1ccc(CNC(=O)C2Cc3cc(S(=O)(=O)N4CCCCCC4)ccc3N2C(C)=O)cc1 (stereo unspecified),8%[59 µM],x,3%,-6%,-3%
SMILES,G9a block,L3MBTL1 inh,HP1b binding inh,JMJD2A Tudor,BAZ2B inh
CCC(=O)Nc1ccc2nc3c(=O)n(C)c(=O)n(C)c3nc2c1,10%[59 µM],x,33%,-6%,0%
CC(C)N(Cc1ccccc1)C(=S)Nc1cccnc1,17%[59 µM],8%,13%,-8%,-7%
CCN(CC)c1ccc(NC(=O)CCc2nc3cccnc3n2Cc2cccs2)c(C)c1,8.9µM*,x,-15%,20µM*,u
Cc1nc2sc(C(c3ccco3)N3CCN(C(c4ccccc4)c4ccccc4)CC3)c(O)n2n1 (stereo unspecified),25µM*,u,-22%,50µM*,u
Cc1cccc(C2N(c3nccs3)C(=O)C3CCCN32)c1 (stereo unspecified),7.9µM*,-3%,36%,-26%[57.1 µM],u
Cc1noc(/C=C/c2ccco2)c1S(=O)(=O)N1CCC(C(=O)Nc2ccc(F)cc2F)CC1,-8%[59 µM],x,18%,-13%,x
O=C(c1ccc(S(=O)(=O)N2CCCCC2)cc1)N1CCCC(C(F)(F)F)C1 (stereo unspecified),1%,4%,18%,-3%,-6%
Cc1cc([N+](=O)[O-])cc2c1-c1ncccc1C2=Nc1ccccc1,u,-2%,-4%,-35%,-39%
O=C(CN1C(=O)/C(=C/c2ccccc2)SC1=S)NNC(=O)c1ccccc1O,-4%,u,35%,-17%,79µM*
Cc1c(CCC(=O)NCCc2ccccc2F)c(=O)oc2cc(O)ccc12,-5%[59 µM],x,13%,-15%,-5%
C#CCOCCOCCOCCNc1nc(N2CCN(C(=O)[C@H](CCC(=O)O)n3cc(C(N)CO)nn3)CC2)nc(N2CCN(C(=O)[C@H](CCC(=O)O)n3cc(C(N)CO)nn3)CC2)n1 (stereo partly specified),u,x,x,x,14µM*
CC(C)(C)OC(=O)N1CCC(c2c(C(=O)Nc3ccc4c(c3)OCCO4)cnn2-c2ccc(F)cc2F)CC1,u,x,-2%,-24%,-1%[57.1 µM]
CC(=O)c1cccc(NS(=O)(=O)c2cccc(S(=O)(=O)c3ccc(Br)cc3)c2)c1,-4%[59 µM],x,37%,-11%,1%
C=CCc1c(C)[nH]c2c(OC)cccc2c1=S,4µM*,-5%,2%,u,-34%
COc1ccc(/C=C2\SC(=S)N(CCCC(=O)Nc3ccc(C(=O)O)cc3)C2=O)cc1OC,x,x,-10%,u,50µM*
C=CCn1c(COc2cccc3ccc(C)nc23)nnc1SCC(=O)O,-36%[59 µM],x,33%,28µM*,2%
O=C(COc1ccccc1Cl)OCc1cc(=O)n2nc(C3CCCCC3)sc2n1,8%[59 µM],x,25%,-7%,-11%
Cc1c(C)n(CC(O)CN2CCCCC2)c2ccccc12 (stereo unspecified),u,-8%,u,1.6µM*,45µM*
O=C(/C=C/c1ccc(Br)o1)OCc1nc2ccsc2c(=O)[nH]1,18%[0.501 µM],3.2µM*,-66%,40µM*,40µM*
COc1ccc([N+](=O)[O-])cc1NS(=O)(=O)c1cccc(C(=O)O)c1,-49%,3%,21%,32µM*,-16%
O=C(COc1ccc([N+](=O)[O-])cc1Cl)NCCN1C(=O)CSC1=O,x,2%,25%,-14%,x
COc1cc(C(N)=O)ccc1OCc1ccccc1,0%[59 µM],x,61%,-16%,-16%
CCN(C(=O)CCS(=O)(=O)c1ccc2c(c1)CCN2C(C)=O)c1cccc(C(F)(F)F)c1,-8%[59 µM],x,7%,-15%,x
CCCCOc1ccc(CSc2n[nH]c(C)n2)cc1,28µM*,5%,41%,-17%,-4%
CCCn1cc(S(=O)(=O)c2ccc(C)c(C)c2)c(=O)c2cc(F)c(N3CCC(C)CC3)cc21,-8%[59 µM],x,31%,-9%,0%
COc1ccccc1C(=O)Nc1nc2nc(C)c(Cc3ccccc3)c(=O)n2[nH]1,u,x,32%,-30%,u

# High-throughput results (PubChem BioAssay)
